Reference: PMC5540273 (PLoS ONE, 2017)

Assays:
Conditions in all cases: concentration: 1 μM, replicates: in singlicate; n = 1
[1] = test system: T1, RSK2(Kin.Dom.2-C-terminal)
T1 construct: gene RPS6KA3

[2] = test system: T2, RSK3(Kin.Dom.1-N-terminal)
T2 construct: gene RPS6KA2

[3] = test system: T3, RSK3(Kin.Dom.2-C-terminal)
T3 construct: gene RPS6KA2

[4] = test system: T4, RSK4(Kin.Dom.1-N-terminal)
T4 construct: gene RPS6KA6

[5] = test system: T5, RSK4(Kin.Dom.2-C-terminal)
T5 construct: gene RPS6KA6

S6K1 = test system: S6K1
SBK1 = test system: SBK1
SGK2 = test system: SGK2
SGK3 = test system: SGK3
SGK = test system: SGK
SIK2 = test system: SIK2
SIK = test system: SIK
SLK = test system: SLK
SNARK = test system: T6, SNARK
T6 construct: gene NUAK2

SNRK = test system: SNRK
SRC = test system: SRC
SRMS = test system: SRMS
SRPK1 = test system: SRPK1
SRPK2 = test system: SRPK2
SRPK3 = test system: SRPK3
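Further: KINOMEscan kinase panel screen.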

SMILES	%Inh [1] [%]	%Inh [2] [%]	%Inh [3] [%]	%Inh [4] [%]	%Inh [5] [%]	%Inh (S6K1) [%]	%Inh (SBK1) [%]	%Inh (SGK2) [%]	%Inh (SGK3) [%]	%Inh (SGK) [%]	%Inh (SIK2) [%]	%Inh (SIK) [%]	%Inh (SLK) [%]	%Inh (SNARK) [%]	%Inh (SNRK) [%]	%Inh (SRC) [%]	%Inh (SRMS) [%]	%Inh (SRPK1) [%]	%Inh (SRPK2) [%]	%Inh (SRPK3) [%]
COc1ccc(Nc2nccc(-c3cccc(NC(=O)c4cc5cc(F)ccc5[nH]4)c3)n2)cc1 [GSK1229782]	0	1	0	0	24	16	18	0	0	6	1	17	29	33	0	63	0	44	18	0
CN1C(=O)C(Nc2ccc(Cl)c(C(=O)O)c2)=C(c2ccc(Cl)cc2)C1=O [SB-404290]	8	0	1	33	0	53	24	9	19	13	0	0	13	8	0	0	19	20	12	15
Fc1cc(Cl)ccc1Nc1ccnc2cc(-c3ccc(CN4CCCCC4)o3)ccc12 [GW560116]	25	0	24	0	88	29	2	0	0	3	22	9	0	0	0	90.8	0	0	35	0
CC1=C(C(=O)Nc2cc3cn[nH]c3cc2F)C(c2ccc(C(F)(F)F)cc2)CC(=O)N1 (centres unmarked) [GSK429286]	0	22	0	0	18	14	22	4	4	0	0	0	1	80	0	0	0	0	0	0
Nc1ncnc2[nH]c(-c3ccccc3)nc12 [AH5015]	6	0	0	9	34	22	78	5	18	21	5	0	14	3	100	29	2	12	0	0
COc1ccc(CNC(=O)NC2CCN(c3ccnc(Nc4cc(OC)c(OC)c(OC)c4)n3)C2)cc1 (centres unmarked) [GSK1379748]	15	0	21	0	5	0	0	0	0	0	0	0	0	25	0	14	0	11	31	0
Cc1cc(N2Cc3ccccc3C2)nc(Nc2ccc(S(=O)(=O)N3CCOCC3)cc2)n1.Cl [GSK1669917]	0	0	7	0	1	2	16	0	9	0	0	0	0	10	0	0	0	0	0	0
Fc1cc(Cl)ccc1Nc1ccnc2cc(I)ccc12 [GW551191]	32	0	0	0	87	4	19	4	0	8	49	29	0	0	0	0	0	7	0	8
Cn1ccc2ncnc(Oc3cccc(C(=O)Nc4ccccc4)c3)c21	0	0	13	14	0	0	0	2	26	0	5	15	13	23	9	0	0	0	0	0
NC(=O)c1nnc2ccccc2c1N	13	19	0	33	44	14	1	13	44	0	6	9	0	67	14	6	0	45	0	32
